Our source for the growth values is PubChem BioAssay (NCI).

About 83,000 compounds went through this panel and 20% of them were active in at least one assay; those are over-represented in the sample as a whole.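 Results are percent growth after 48 hours of single-concentration exposure. 100 means growth as in untreated cells, lower positive values show inhibition; negative values down to -100 show cell death.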 Values without a mark were called inactive. Activity calls are given as the source filed them.

This assay deals with SR leukemia. The assay can be described thus: NCI-60 one-dose screen, 48 h (100 = growth as untreated, 0 = no growth, -100 = all killed). The following applies: 10 µM unless noted. The method, then: Growth inhibition of the SR human tumor cell line is measured as a screen for anti-cancer activity. Cells are grown in 96 well plates and exposed to the test compound for 48 hours. Compounds are tested at a single concentration, which is 10^-5 M for most compounds. The reported endpoint is percent growth (GI% or GIPRCNT), where numbers from 0 - 100% represent growth inhibition, and numbers from -100% - 0 represent cell death. For example, a value of 40 represents 60% growth inhibition. A value of 0 means no net growth occurred over the course of the experiment. A value of -40 indicates 40% of cells at the beginning of the experiment died by the end of the experiment. A value of -100 means all cells are dead at the end of the experiment.
NCI-60 Human Tumor Cell Lines Screen was performed using the standard one-dose NCI protocol, which is described in more detail at https://dtp.cancer.gov/discovery_development/nci-60/default.htm.
Compounds with GIPRCNT values below 10 were considered active. Activity score was based on GIPRCNT using the following formula: […]
Score is 0 for GIPRCNT values of 100 or above, 50 for GIPRCNT values of 0, and 100 for GIPRCNT values of -100.
As for `COc1ccc(S(=O)(=O)n2c3ccccc3n3ncc(-c4nnc(C)o4)c23)cc1`, the growth is 24.7%.
Regarding `Cn1cc(-c2cc3ncnc(Nc4ccc(CC(=O)Nc5cc(C(C)(C)C)on5)cc4)c3s2)cn1`, the growth is 10.9%.
`COc1cc2cc(Oc3ccc(NC(=O)Nc4cc(C(F)(F)F)cc(C(F)(F)F)c4)cc3)c(C)nc2cc1OCCN1CCOCC1`: the growth was -34.9% (active).
In the case of `CCCCOc1ccc(/C=N/NC(N)=S)cc1`, the growth was 84.7%.
Take `CCOC(=O)c1[nH]c(C)c(C(=O)OCc2ccccc2C#N)c1C`: the growth was 45.7%.
For `O=c1c2cc(F)ccc2sc2c(NCCCNCCO)nc3ccccc3c12`, the growth was -45.1% (active).
For `O=C1NC(=O)C(c2ccccc2)(c2ccccc2)N1Cc1cn(-c2c3ccccc3nc3ccccc23)nn1`, the growth was 31.4%.
Turning to `CC/C=C\C[C@@H]1C/C=C2/C(=O)C=C[C@H]2C/C=C\CCCC(=O)O1`, the growth was -30.3% (active).
For `Cc1ccc(C(CC(=O)O)c2c(C)[nH][nH]c2=O)cc1` (stereo not given) the value was 99%.
For `CCOC(=O)c1cn2ncnc(Oc3ccc(NC(=O)NCCN(CC)CC)c(Cl)c3)c2c1C` the value was -26.6% (active); for `COc1cc2oc(-c3ccc(O)cc3)cc(=O)c2c(O)c1-c1c(OC)cc(O)c2c(=O)cc(-c3ccc(O)cc3)oc12`, 5.09% (active); for `COc1cccc(-c2nc(-c3ccc(NS(=O)(=O)c4ccccc4)cc3)[nH]c2-c2ccnc(Br)c2)c1`, 8.32% (active).
For `N#CC1=C(N)Oc2c(sc3c(Br)cccc23)C1c1ccc([N+](=O)[O-])cc1` (stereo not given), the growth was -8.87% (active).
For the compound `CCc1ccc(Oc2c(-c3ccc(OCc4ccc(Cl)cc4)cc3O)n[nH]c2C(F)(F)F)cc1`, the growth is 12.7%.
On to `c1ccc(Cc2nn3cc(-c4ccccc4)nc3s2)cc1`, for which the growth is 82.1%.
In the case of `Cc1nc(NC(=O)COc2ccc(/C=C3\Cc4ccc(Cl)cc4C3=O)cc2)sc1C`, the growth was 93.2%.
Consider `NCCCNc1nc2ccccc2c2c(=O)c3cc(F)cc(F)c3sc12`, for which the growth was -35.8% (active).
Regarding `NS(=O)(=O)c1ccc(N=Nc2ccc(-c3nn4cc(-c5ccccc5)nc4s3)cc2)cc1`, the growth was 90.6%.
On to `CCCCn1c(-c2ccc(-c3nc(-c4ccc(Cl)cc4)no3)cc2)nc(-c2ccccc2)c1-c1ccccc1`, for which the growth is 6.15% (active).
In the case of `[O-][n+]1c2ccccc2[n+]([O-])c2c3ccccc3[nH]c21`, the growth is 95.6%.
Regarding `COc1ccc(OC)c(/C=C2\Oc3cc(OCCN4CCC(Cc5ccccc5)CC4)ccc3C2=O)c1`, the growth is 2.46% (active).
As for `O=c1c2cc(C(F)(F)F)ccc2sc2c(NCCCNCCO)nc3ccccc3c12`, the growth was -39.4% (active).
On to `CCS(=O)(=O)c1ncnc2nc[nH]c12`, for which the growth is 97.8%.
Regarding `CCOC(=O)c1cn2ncnc(Oc3ccc(NC(=O)NCCN4CCN(C)CC4)c(Cl)c3)c2c1C`, the growth was -13.9% (active).
In the case of `CC1=C([Se]CC(OC(=O)[C@@H](CSSC(C)(C)C)NC(=O)OC(C)(C)C)C(=O)NC(C)(C)C)C(=O)c2ccccc2C1=O` (stereo not given in full), the growth is 22%.
As for `COc1cccc2c(=O)c3c(sc12)c(N1CCNCC1)nc1ccccc13`, the growth is -33.9% (active).
For the compound `CCn1cnc2c1c(=O)[nH]c(=O)n2CC1CCC(CNS(=O)(=O)c2ccc(OC3CCOCC3)c(F)c2)CC1` (stereo not given), the growth was 49.6%.
For `COc1ccc(C(=O)COC(=O)[C@H](C[Se][Se]C[C@H](NC(=O)c2ccc(Br)cc2F)C(=O)OCC(=O)c2ccc(OC)cc2)NC(=O)c2ccc(Br)cc2F)cc1`, the growth was -17.1% (active).
Turning to `COc1ccc(CN2c3ccccc3CCc3ccccc32)cc1F`, the growth is 11.6%.
As for `CCc1ccc(Oc2c(-c3ccc(OCc4ccc(Cl)cc4)cc3O)nn(C)c2C(F)(F)F)cc1`, the figure is -26.4% (active); as for `CC1=C(C)C(=O)C(Nc2cccc(C(=O)OC(C)(C)C)c2)=C(Br)C1=O`, 15.9%.
With `COc1cccc2c(=O)c3c(sc12)c(NCCCN)nc1ccccc13`, the growth is -7.22% (active).
Consider `COc1ccc2[nH]c(-c3ccccc3)c(/C=C(\C#N)S(=O)(=O)c3ccccc3)c2c1`, for which the growth was 2.79% (active).
Regarding `COc1cccc(Oc2ccccc2NC(=O)CNC(=O)c2cccc3ccccc23)c1`, the growth is 5.26% [5 µM] (active).
For the compound `COc1cc2cc(Oc3ccc(NC(=O)Nc4cccc(C(F)(F)F)c4)cc3)c(C)nc2cc1OCCN1CCOCC1`, the growth is 9.31% (active).
On to `COc1ccc(CN2c3ccccc3Sc3ccccc32)c(F)c1`, for which the growth is 12.2%.
Consider `COC(=O)Nc1ccc(-c2nc(-c3cccc(OC)c3)c(-c3ccnc(Br)c3)[nH]2)cc1`, for which the growth was 3.64% (active).
Turning to `COc1ccc(/C=C(/C#N)n2nnc3cccc(F)c32)cc1`, the growth was 7.75% (active).
Take `COC(=O)CCC/C=C\C[C@H]1C=CC(=O)/C1=C/C[C@@H](O)CCc1cccc(C(F)(F)F)c1`: the growth was -15.3% (active).
For `Cn1cc(-c2cc3ncnc(Nc4ccc(CC(=O)Nc5cc(C(C)(C)C)nn5C)cc4)c3s2)cn1`, the growth was 8.15% (active).
